Results on 20 compounds are retold here after PubChem BioAssay (NCI).

About 79,000 compounds went through this panel and 15% of them were active in at least one assay; those are over-represented in the sample as a whole. Unmarked numbers belong to inactive results. Activity calls are given as the source filed them. Rule as the data show it: active = growth inhibition above about 70%; inactive = the rest.

A short description of experiment [1]: NCI Yeast Anticancer Drug Screen. Data for the rad50 strain (AID 155).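 Also: 0% = growth of vehicle-only cultures of the same strain.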 As to conditions: S. cerevisiae rad50 strain growth inhibition; at 50.0 µM; stronger effect = higher value. In a few lines: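 Cells are treated with compound, grown, and their growth is then scored against vehicle-only cultures of the same repair-deficient yeast strain.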
A short description of experiment [2]: NCI Yeast Anticancer Drug Screen. Data for the mec2-1 strain (AID 157). As to conditions: S. cerevisiae mec2-1 strain, at 50.0 µM, stronger effect = higher value. Put shortly:
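Strain: mec2-1 (DNA repair/cell cycle alteration). Compound exposure, then growth measured; inhibition expressed relative to vehicle.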

Experiment [3] can be described thus: NCI Yeast Anticancer Drug Screen. Data for the sgs1 mgt1 strain (AID 161).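 Also: 0% = growth of cultures given vehicle only.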 As to conditions: S. cerevisiae sgs1 mgt1 strain, at 50.0 µM, stronger effect = higher value. Put shortly:
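Read-out: growth inhibition vs vehicle controls. Cells: mutant yeast strain deficient in DNA damage repair.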

A short description of experiment [4]: NCI Yeast Anticancer Drug Screen. Data for the cln2 rad14 strain (AID 165).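 Also: 0% = growth equal to vehicle treated cultures.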 As to conditions: S. cerevisiae cln2 rad14 strain, at 50.0 µM, stronger effect = higher value. Put shortly:
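Compounds are applied to the cln2 rad14 yeast strain, and growth is then compared with that of vehicle-treated cultures to give inhibition.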

A short description of experiment [5]: NCI Yeast Anticancer Drug Screen. Data for the bub3 strain (AID 167). The conditions noted are these: S. cerevisiae bub3 mutant strain, at 50.0 µM, stronger effect = higher value. Put shortly:
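Part of a panel of yeast mutants defective in DNA damage repair or cell cycle regulation. Each strain is grown with compound, and inhibition is calculated relative to solvent-treated cultures.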

A short description of experiment [6]: NCI Yeast Anticancer Drug Screen. Data for the mlh1 rad18 strain (AID 175). As to conditions: S. cerevisiae mlh1 rad18 strain growth inhibition; at 50.0 µM; stronger effect = higher value. In a few lines:
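Read-out is yeast growth inhibition, calculated against vehicle-only controls. The compound was applied to a strain engineered with DNA damage repair alterations.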

Take `CCC(CC)CCC(=O)CC(C)C`: the growth inhibition in experiment [1] was 23.9%; in experiment [2], -3.5%; in experiment [3], -15.6%; in experiment [4] it was 5.5%; in experiment [5], -19%; in experiment [6], 7.1%.

Turning to `C#CCn1cnc2c1c(=O)n(C)c(=O)n2C`, the growth inhibition is 10.2% in experiment [1]; -12.7% in experiment [2]; -7.35% in experiment [3]; -0.8% in experiment [4]; -11.7% in experiment [5]; -10.7% in experiment [6].

Turning to `CCOC(=O)C(C)(C)C(O)C(C)C` (stereo not given), the growth inhibition was 20.7% in experiment [1]; -18.8% in experiment [2]; -15.2% in experiment [3]; 48.4% in experiment [4]; -12.7% in experiment [5]; 3.95% in experiment [6].

As to `CCOC(=O)NC(C(N)=O)C(N)=O`, the growth inhibition in experiment [1] is -0.3%; in experiment [2], 15.8%; in experiment [3], -1.6%; in experiment [4], -44%; in experiment [5] it was -13.3%; in experiment [6], -2.45%.

In the case of `c1ncn(Sn2cncn2)n1`, the growth inhibition was -13.2% in experiment [1]; -6.9% in experiment [2]; -4.25% in experiment [3]; -23.8% in experiment [4]; -5.9% in experiment [5]; -0.85% in experiment [6].

On to `Cc1cc2c(cc1C)[n+](=O)c(C(=O)/C=C/c1ccc3c(c1)OCO3)c(C)n2[O-]`, for which the growth inhibition in experiment [1] is 5.85%; in experiment [2], 13.4%; in experiment [3], 10.1%; in experiment [4], 28.8%; in experiment [5] it was 1.35%; in experiment [6], 0.15%.

As to `COC(=O)c1cc(/C=C/C(=O)Cc2ccccc2)cn1S(=O)(=O)c1ccccc1`, the growth inhibition was -6.3% in experiment [1]; -9.6% in experiment [2]; -13.5% in experiment [3]; -23.9% in experiment [4]; 1.5% in experiment [5]; 1.9% in experiment [6].

Regarding `N#CC(C#N)C1c2ccccc2Oc2ccccc21`, the growth inhibition in experiment [1] was 7.1%; in experiment [2], -8.55%; in experiment [3] it was -4.05%; in experiment [4], -11.6%; in experiment [5], -4.95%; in experiment [6] it was -14.3%.

Consider `O=C(Nc1ccc([N+](=O)[O-])cc1)OC1CCS(=O)(=O)C1` (stereo not given), for which the growth inhibition in experiment [1] is -0.2%; in experiment [2], 6.15%; in experiment [3], -3.65%; in experiment [4], 13.7%; in experiment [5] it was 8.6%; in experiment [6] it was -1.65%.

On to `N#CC(/C(=N\NC(N)=S)C(=O)NC1C2CC3CC(C2)CC1C3)c1ccc(Cl)cc1` (stereo not given), for which the growth inhibition was 29.2% in experiment [1]; 10.2% in experiment [2]; 19.8% in experiment [3]; 10.1% in experiment [4]; 15.4% in experiment [5]; 25.4% in experiment [6].

Regarding `N#CCc1ccccc1-c1ccccc1`, the growth inhibition in experiment [1] is 2.45%; in experiment [2] it was -8.2%; in experiment [3] it was 11.4%; in experiment [4], -45.5%; in experiment [5], 5.6%; in experiment [6], -9.75%.

Regarding `N#CC(c1ccc(N)cc1)c1ccc(F)cc1` (stereo not given), the growth inhibition was 15.6% in experiment [1]; -16.8% in experiment [2]; 22.2% in experiment [3]; 27.2% in experiment [4]; -0.6% in experiment [5]; 26.2% in experiment [6].

`CCCCCCCCC(=O)N1SC(NC(=O)OC)=Nc2ccccc21`: the growth inhibition in experiment [1] is 98.2% (active); in experiment [2], 98.2% (active); in experiment [3], 98% (active); in experiment [4] it was 90.2% (active); in experiment [5], 97% (active); in experiment [6], 98.1% (active).

Take `Cc1cc(O)c2c(c1)C(=O)c1c(-c3ccc(O)c4c3C(=O)c3c(O)c(C)cc(O)c3C4=O)ccc(O)c1C2=O`: the growth inhibition in experiment [1] was -30.7%; in experiment [2], -19.8%; in experiment [3] it was -17.1%; in experiment [4], 9.05%; in experiment [5], -26.8%; in experiment [6], -24.4%.

Take `CC1(CO)C(O)CCC2(C)C1C(O)CC1CC3CC12CCC3(O)CO` (stereo not given): the growth inhibition was -12.8% in experiment [1]; -17.9% in experiment [2]; 1.3% in experiment [3]; -0.8% in experiment [4]; -21.1% in experiment [5]; -22.1% in experiment [6].

Turning to `CCc1ccc(C(=O)O)o1`, the growth inhibition in experiment [1] is -9%; in experiment [2] it was -12.1%; in experiment [3], -7.35%; in experiment [4], 7.8%; in experiment [5], 12.7%; in experiment [6] it was 12.3%.

For `CC(=O)OC1CC(c2ccccc2)=NO1` (stereo not given), the growth inhibition in experiment [1] is -12.8%; in experiment [2], -21.5%; in experiment [3] it was -8.6%; in experiment [4], -21.9%; in experiment [5] it was -10.8%; in experiment [6], -12.4%.

Consider `C[S+](C)c1ccc(Cl)cc1`, for which the growth inhibition in experiment [1] was -1.45%; in experiment [2] it was -6.65%; in experiment [3] it was -21.2%; in experiment [4], 17.9%; in experiment [5], 11.3%; in experiment [6] it was 8.25%.

Regarding `CCCCCC1OCC(C)(C)CO1`, the growth inhibition in experiment [1] was 3.95%; in experiment [2], -2.05%; in experiment [3], -5.45%; in experiment [4], -9.3%; in experiment [5], -3.05%; in experiment [6], -9.6%.

As for `CC1=C(O)C(=O)C2C(=O)C1C(C)C2c1ccccc1` (stereo not given), the growth inhibition in experiment [1] was -5.45%; in experiment [2], 3.05%; in experiment [3], -32.2%; in experiment [4] it was -7.6%; in experiment [5], -11.6%; in experiment [6] it was -13.9%.
